{"source": "PubChem BioAssay (NCATS)", "note": "Records with an inconclusive call do not appear. Unmarked numbers belong to inactive results. Activity calls are given as the source filed them. Calls come from the whole dose curve; as a rule, active = well fitted inhibition curve with a large enough effect; inconclusive = small, poorly fitted or top-dose-only effect; inactive = flat fitted curve, though single readings scatter. % is set by controls: 0 for no effect and ±100 for the full control effect.", "data": [{"target": "Glutathione peroxidase 1 (Homo sapiens) (UniProt P07203)", "sequence (P07203 whole entry, looked up)": "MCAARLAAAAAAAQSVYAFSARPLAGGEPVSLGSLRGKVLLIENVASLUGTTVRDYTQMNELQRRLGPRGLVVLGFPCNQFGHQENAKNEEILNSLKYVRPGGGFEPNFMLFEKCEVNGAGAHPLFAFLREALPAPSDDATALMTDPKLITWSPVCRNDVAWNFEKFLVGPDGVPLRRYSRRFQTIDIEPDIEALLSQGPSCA", "assay": "Primary qHTS Assay for Inhibitors of Recombinant Selenoprotein Glutathione Peroxidase 1 (GPX1) (AID 1845191); note: nearly all actives have a fitted effect of over 65% in size", "settings": "recombinant GPX1, GR-coupled NADPH fluorescence, 15 min; series mostly up to 48.8 µM; activity, negative = inhibition: at the top concentration", "procedure,_shortened": "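GR-coupled assay: compounds preincubated 30 min at room temperature with GPX1, then reaction started with CHP; final 10 nM GPX1, 1 mM GSH, 0.5 mM CHP, 0.5 mM NADPH, 100 nM GR, 0.01% BSA, pH 7.5 Tris buffer. NADPH fluorescence (340/450 nm) read at 0 and 15 min.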", "values": [{"smiles": "CN(NC(=O)CC(=O)NN(C)C(=S)c1ccccc1)C(=S)c1ccccc1", "Potency": "inactive"}, {"smiles": "NC1CCC(N[C@@H]2C[C@H]2c2ccccc2)CC1", "note": "(some centres undefined)", "Potency": "inactive"}, {"smiles": "CC(C)N=c1cc2n(-c3ccc(Cl)cc3)c3ccccc3nc-2cc1Nc1ccc(Cl)cc1", "activity, negative = inhibition": "-4.76%"}, {"smiles": "C=C1CCC2C(C)(C)CC(=O)CC2(C)C1CCC(C)CCOC(C)=O", "note": "(centres undefined)", "activity, negative = inhibition": "-4.42% [at 27.7 µM]"}, {"smiles": "CC(=O)OC1C(O)C(C)=C(CCC(C)CC(=O)O)C2(C)CCCC(C)(C)C12", "note": "(centres undefined)", "activity, negative = inhibition": "-2.04% [at 27.7 µM]"}, {"smiles": "COc1cc(C(=O)OC[C@H]2O[C@H](O[C@@]3(CO)O[C@@H](CO)[C@H](O)[C@H]3O)[C@H](O)[C@@H](O)[C@@H]2O)ccc1O", "outcome": "inactive [at 27.7 µM]"}, {"smiles": "CC1(C)CC(=O)N(CCCCN2CCN(c3ncccn3)CC2)C(=O)C1", "activity, negative = inhibition": "-1.7%"}, {"smiles": "CC(=O)NC(CCC(=O)O)C(=O)NCCc1ccc(O)cc1", "note": "(centres undefined)", "activity, negative = inhibition": "-0.291%"}, {"smiles": "CC1=CC(=O)C2C(C)(C)CC(O)CC2(C)C1CO", "note": "(centres undefined)", "outcome": "inactive"}, {"smiles": "CC(=O)NC(C(=O)OC1CCC(C)(C)C2CC=C3C(=O)OCC3(O)C12C)C(C)C", "note": "(centres undefined)", "outcome": "inactive [at 27.7 µM]"}, {"smiles": "CCOc1nc2cccc(C(=O)OCc3oc(=O)oc3C)c2n1Cc1ccc(-c2ccccc2-c2noc(O)n2)cc1", "Potency": "inactive"}, {"smiles": "C[C@@H]1CCC2C(C)(C)[C@H](O)CC[C@]2(C)[C@@]12Cc1c(O)cc3c(c1O2)CN(CCO)C3=O", "note": "(some centres undefined)", "activity, negative = inhibition": "-13.4% [at 27.7 µM]"}, {"smiles": "C=C1[C@@H]2[C@H]3OC(=O)C(=C)[C@@H]3CC[C@@](C)(O)[C@@H]2C[C@@H]1O[C@@H]1O[C@H](CO)[C@@H](O)[C@H](O)[C@H]1O", "outcome": "inactive [at 27.7 µM]"}, {"smiles": "CC(C)=CCCC1(C)Oc2cc3c(c4c2C2C(O4)C(C)(O)CCC21)CN(C(CCC(=O)O)C(=O)O)C3=O", "note": "(centres undefined)", "activity, negative = inhibition": "3.18% [at 27.7 µM]"}]}]}
